This note sets out measurements from PubChem BioAssay AID1159580 (chemical genetic matrix, 2015).

Out of some 5,500 compounds screened, about 2,000 (36%) were called active. Inconclusive results (about 18%) are left out. This is one part of the list. A number with no mark means an inactive call. No stated cut-off is given here; in the data, active means normalized growth mostly below about 0.91 (no sharp cut-off); inconclusive means no clear call, values can overlap the other calls; inactive means mostly above about 0.92.

The assay is described as follows: chemical genetic growth profiling, strain panel (AID 1159580).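 Further: tested at 20 µM; growth read once vehicle control cultures reached saturation at 30 °C; 1 = growth at the plate median or of vehicle wells.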 The conditions noted are these: growth OD.
The mark [1] stands for this setting: S. cerevisiae deletion strains, locus YAL013W, strain DEP1, stronger effect = lower value.
[2] abbreviates: S. cerevisiae deletion strains, locus YBR229C, strain ROT2, stronger effect = lower value.
Where [3] appears, read: S. cerevisiae deletion strains, locus YDL101C, strain DUN1, stronger effect = lower value.
[4] abbreviates: S. cerevisiae deletion strains, locus YDL134C, strain PPH21, stronger effect = lower value.
Setting [5] is: S. cerevisiae deletion strains, locus YDR150W, strain NUM1, stronger effect = lower value.
[6] abbreviates: S. cerevisiae deletion strains, locus YEL061C, strain CIN8, stronger effect = lower value.
The mark [7] stands for this setting: S. cerevisiae deletion strains, locus YGR078C, strain PAC10, stronger effect = lower value.
[8] abbreviates: S. cerevisiae deletion strains, locus YHR030C, strain SLT2, stronger effect = lower value.
Setting [9] is: S. cerevisiae deletion strains, locus YHR087W, strain rtc3, stronger effect = lower value.
Setting [10] is: S. cerevisiae deletion strains, locus YJL187C, strain SWE1, stronger effect = lower value.
[11] abbreviates: S. cerevisiae deletion strains, locus YJR043C, strain POL32, stronger effect = lower value.
The mark [12] stands for this setting: S. cerevisiae deletion strains, locus YJR075W, strain HOC1, stronger effect = lower value.
Where [13] appears, read: S. cerevisiae deletion strains, locus YLR039C, strain RIC1, stronger effect = lower value.
[14] abbreviates: S. cerevisiae deletion strains, locus YLR058C, strain SHM2 (second series), stronger effect = lower value.
[15] abbreviates: S. cerevisiae deletion strains, locus YLR085C, strain ARP6, stronger effect = lower value.
The mark [16] stands for this setting: S. cerevisiae deletion strains, locus YLR262C, strain YPT6, stronger effect = lower value.
Where [17] appears, read: S. cerevisiae deletion strains, locus YML094W, strain GIM5, stronger effect = lower value.
Setting [18] is: S. cerevisiae deletion strains, locus YMR219W, strain ESC1, stronger effect = lower value.
Setting [19] is: S. cerevisiae deletion strains, locus YMR263W, strain SAP30, stronger effect = lower value.
[20] abbreviates: S. cerevisiae deletion strains, locus YMR307W, strain GAS1, stronger effect = lower value.
Where [21] appears, read: S. cerevisiae deletion strains, locus YNL153C, strain GIM3, stronger effect = lower value.
Where [22] appears, read: S. cerevisiae deletion strains, locus YNL298W, strain CLA4 (second series), stronger effect = lower value.
Where [23] appears, read: S. cerevisiae deletion strains, locus YNL322C, strain KRE1, stronger effect = lower value.
Setting [24] is: S. cerevisiae deletion strains, locus YNR030W, strain Alg12, stronger effect = lower value.
The mark [25] stands for this setting: S. cerevisiae deletion strains, locus YPL055C, strain LGE1, stronger effect = lower value.
Setting [26] is: S. cerevisiae deletion strains, locus YPL241C, strain CIN2, stronger effect = lower value.
[27] abbreviates: S. cerevisiae deletion strains, locus YPR135W, strain CTF4, stronger effect = lower value.

In the case of `Cn1c(=S)[nH]c2cc(C(F)(F)F)ccc21`, the normalized growth is 0.977 under setting [1]; 0.987 under setting [2]; 0.968 under setting [3]; 0.979 under setting [4]; 0.959 under setting [5]; 0.888 (active) under setting [6]. The normalized growth under setting [7] was 0.975; the normalized growth under setting [8] was 0.767; the normalized growth under setting [9] was 1; the normalized growth under setting [10] was 0.98; the normalized growth under setting [11] is 0.978; the normalized growth under setting [12] was 1.02. Also, the normalized growth is, setting by setting: under setting [13], 0.538 (active); under setting [14], 0.974; under setting [15], 0.378 (active); under setting [16], 0.733 (active); under setting [17], 0.911; under setting [18], 0.987. For the same molecule, the normalized growth is, setting by setting: under setting [19], 0.966; under setting [20], 0.718; under setting [21], 0.997; under setting [22], 0.803 (active); under setting [23], 0.998; under setting [24], 0.946. For the same molecule, the normalized growth runs as follows: under setting [25], 0.866; under setting [26], 0.925; under setting [27], 0.617 (active); (S. cerevisiae strains, strain wild type, stronger effect = lower value) 0.969.
For `FC(F)(F)c1ccc2[nH]c(=S)[nH]c2c1`, the normalized growth reads like this: under setting [1], 0.995; under setting [2], 0.996; (S. cerevisiae deletion strains, locus YCL061C, strain MRC1, stronger effect = lower value) 0.983; under setting [3], 0.983; under setting [4], 0.99; under setting [5], 0.986. Moreover, the normalized growth by setting is: under setting [6], 0.998; under setting [7], 0.982; (S. cerevisiae deletion strains, locus YGR229C, strain SMI1, stronger effect = lower value) 1; under setting [8], 0.89; under setting [9], 0.999; under setting [10], 0.997. For the same molecule, the normalized growth by setting is: under setting [11], 0.986; under setting [12], 1.01; under setting [13], 0.952; under setting [14], 0.994; under setting [15], 0.955; under setting [16], 0.963. Besides, the normalized growth was 0.905 under setting [17]; 1 under setting [18]; 1.02 under setting [19]; 0.993 (S. cerevisiae deletion strains, locus YNL128W, strain TEP1, stronger effect = lower value); 1 under setting [21]; 0.979 under setting [22]. For the same molecule, the normalized growth is 0.997 under setting [23]; 0.977 under setting [24]; 0.997 (S. cerevisiae deletion strains, locus YOL006C, strain TOP1, stronger effect = lower value); 0.98 under setting [25]; 0.966 under setting [26]; 0.779 under setting [27].
In the case of `O=c1[nH]c2cc(C(F)(F)F)ccc2n1-c1cc(C(F)(F)F)ccc1O`, the normalized growth is, setting by setting: under setting [1], 1.02; (S. cerevisiae deletion strains, locus YAL040C, strain CLN3, stronger effect = lower value) 0.998; (S. cerevisiae deletion strains, locus YCL061C, strain MRC1 (second series), stronger effect = lower value) 1.01; under setting [5], 1.01; (S. cerevisiae deletion strains, locus YDR363W, strain ESC2, stronger effect = lower value) 1.01; (S. cerevisiae deletion strains, locus YER002W, strain NOP16, stronger effect = lower value) 1.02. Besides, the normalized growth reads like this: under setting [7], 1.03; under setting [20], 1.02; (S. cerevisiae deletion strains, locus YNL175C, strain NOP13, stronger effect = lower value) 0.961; (S. cerevisiae deletion strains, locus YNL197C, strain WHI3, stronger effect = lower value) 0.995; (S. cerevisiae deletion strains, locus YNL224C, strain SQS1, stronger effect = lower value) 0.998; (S. cerevisiae deletion strains, locus YOR083W, strain WHI5 (second series), stronger effect = lower value) 0.903. Moreover, the normalized growth under setting [25] is 1.01.
Consider `Cc1ncc([N+](=O)[O-])n1CC(O)CCl` (stereo not drawn), for which the normalized growth was 0.977 (S. cerevisiae deletion strains, locus YHR079C, strain IRE1, stronger effect = lower value); 0.965 (S. cerevisiae deletion strains, locus YJL095W, strain BCK1, stronger effect = lower value); 0.956 (S. cerevisiae deletion strains, locus YJR066W, strain TOR1, stronger effect = lower value); 0.978 (S. cerevisiae deletion strains, locus YLR113W, strain HOG1, stronger effect = lower value); 0.922 (S. cerevisiae deletion strains, locus YNL183C, strain NPR1, stronger effect = lower value); 0.97 (S. cerevisiae deletion strains, locus YOR231W, strain MKK1, stronger effect = lower value). In addition, the normalized growth (S. cerevisiae deletion strains, locus YPL256C, strain CLN2, stronger effect = lower value) was 0.933.
